Lassa entry inh: qHTS for Inhibitors of binding or entry into cells for Lassa Virus; Lassa virus pseudotype entry inhibition, cell reporter; Potency, µM (doses to about 37.9 µM), without a hit: at the top dose activity change, negative = inhibition, usual class: inhibitors; 1.2% of 300,000 active; AID 540256, 2011; calls by dose curve; tested in HEK293 cells; note: potency is the fitted concentration of half-maximal effect; % is set by controls: 0 for no effect and ±100 for the full control effect; nearly all actives have a fitted effect of over 50% in size
Shiga toxin inh: A qHTS for Small Molecule Inhibitors of Shiga Toxin; Vero cells, Shiga toxin protein synthesis inhibition reporter; inhibition, % at 38.7 µM; 9.2% of 290,000 active; AID 2315, 2010; in the data active = inhibition mostly above about 28%, no sharp cut-off; inactive = mostly below about 43%; note: 0% is about no effect
MARV entry inh: qHTS for inhibitors of binding or entry into cells for Marburg Virus; 1.8% of 300,000 active; AID 540276, 2011; Marburg virus pseudotyped entry inhibition, cell reporter; Potency, µM (doses to about 37.8 µM), for inactives: top-dose activity change, negative = inhibition, most hits filed as inhibitors; calls by dose curve; tested in HEK293 cells; note: potency is the fitted concentration of half-maximal effect; % is set by controls: 0 for no effect and ±100 for the full control effect
HCV inh: qHTS Assay for Inhibitors of Hepatitis C Virus (HCV) | Potency, µM (doses to about 41.8 µM), for the others: at the top dose activity change, negative = inhibition, usual class: inhibitors | 3.4% of 340,000 active | Huh7.5.1 HCVcc-Cre infection, luciferase reporter, 44 h | AID 651820, 2012; active = well fitted inhibition curve with a large enough effect; inconclusive = small, poorly fitted or top-dose-only effect, or another doubt; inactive = no such curve, though single readings can be large or run the other way; note: potency is the fitted concentration of half-maximal effect; % is set by controls: 0 for no effect and ±100 for the full control effect
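Infectious HCV cell culture screen: compound-treated cells (1,000/well, pre-plated 4 h) are infected with HCVcc-Cre at roughly 0.5 moi and grown 44 h. Infection is quantified by luciferase signal after 15 min substrate incubation at room temperature.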
FMDV antiviral: High Throughput Screening for Foot and Mouth Disease Virus Antivirals | FMDV antiviral cell-based qHTS | Potency, µM (highest dose often 57.9 µM), for inactives: at the highest dose activity change, negative = inhibition, usual class: inhibitors | 1.2% of 410,000 active | AID 1159524, 2015; calls by dose curve; tested in HEK293T cells; note: read-out not given here; potency is the fitted concentration of half-maximal effect; % is set by controls: 0 for no effect and ±100 for the full control effect; nearly all actives have a fitted effect of over 45% in size
Cycloheximide cs: Cycloheximide Counterscreen for Small Molecule Inhibitors of Shiga Toxin; max response, %; cell reporter, cycloheximide protein synthesis inhibition counterscreen; 12% of 300,000 active; AID 2314, 2010; in the data active = max response mostly above about 13%, no sharp cut-off; inactive = mostly below about 14%; note: read at 38.3 µM for the half of the compounds with a filed dose; 0% is about no effect
Active calls of the source: *; ? = inconclusive; / = not tested or not shown; [ ] = dose if it differs, or a comment. Rows were chosen to be rich in hits. Some 13% of all compounds tested hit in one or more screens of this group.

SMILES	Lassa entry inh	Shiga toxin inh	MARV entry inh	HCV inh	FMDV antiviral	Cycloheximide cs
COC(=O)c1ccc(CC(C(=O)c2ccccc2)N(C)C)cc1 (stereo not given)	/	107*	/	3%	63%	48*
CCN1CCN(c2cc(=O)n3ccccc3n2)CC1	/	-5	0%[46.1 µM]	4%	19%	-3
CC(C)(C)NC(=O)CCc1nnc(Cc2c[nH]c3ccccc23)o1	/	20	/	18%	15%	12*
COc1ccc(CCC(=O)Nc2c(C)n(C)n(-c3ccccc3)c2=O)cc1	/	7	/	-1%	-12%	-7
N/C(Cc1nc(-c2ccc(Cl)cc2)cs1)=N/O	3%	40*	6%	-14%	2%	41*
O=C(N/N=C/c1ccnc2ccccc12)c1ccccc1O	?	32	3%	5%	12%	27*
O=C(Nc1cccc(S(=O)(=O)N2CCCCC2)c1)c1ccc2ncsc2c1	/	89*	/	7.9µM*	-14%	86*
CC(C)C(=O)N=C1SC2CS(=O)(=O)CC2N1Cc1ccccc1 (stereo not given)	11%	-6	6%	6%	-14%	-2
COc1ccccc1N(C)S(=O)(=O)c1ccc(C(=O)Nc2nccs2)cc1	/	/	/	11µM*	0%	/
CCCCS(=O)(=O)NC1=NCN(CC)CN1	2%	-9	11%	3%	13%	-3
Cn1c2ccccc2c(=O)c2c(=O)n(-c3ccccc3)c(C3CCCCC3)nc21	1%	14	?	13%	-39%	-4
CC(C)(C)S(=O)(=O)c1cnc2c(-c3ccsc3)cnn2c1N	28%	65	?	3%	48%	49*
O=C(COC(=O)c1ccccc1NC(=O)C1CC1)c1ccc2c(c1)OCCO2	/	75*	-4%	-24%	/	54*
CN(C)c1nc(N(C)C)nc(N(C#N)CN2C(=O)c3ccccc3S2(=O)=O)n1	-4%	-16	11%	31%	?	-1
Cc1nc(C2COc3ccccc3O2)sc1C(=O)O (stereo not given)	1%	71*	3%	-12%	59%	13*
Cc1ccc(NC(=O)COc2ccc3c(c2)OCO3)c(C)c1	-1%	/	13%	6%	9%	/
CC(C)(C)c1cc(S(=O)(=O)CCc2ccncc2)cc(C(C)(C)C)c1F	12%	-8	-3%[46.1 µM]	8%	26%	2
Cc1cccc(NC(=O)C2COc3ccccc3O2)c1 (stereo not given)	/	72*	/	5%	60%	43*
Cc1cc(C)c(C#N)c(SCC(=O)Nc2nonc2N)n1	/	72*	23%[46.1 µM]	-8%	51%	29*
O=c1cc(-c2ccco2)oc2ccccc12	11%[46.1 µM]	/	22%[46.1 µM]	?	40%	/
COc1cccc(C(=O)C2CCCN(Cc3cccn3-c3ccccn3)C2)c1 (stereo not given)	?	-5	?	-25%	-26%	-2
CC(=O)Nc1cccc(C(=O)N/N=C/c2cccnc2)c1	0%	22	?	22%	32%	2
COCCNCCCCOc1c(Cl)cc(C)cc1Br	-20%	-29	?	11µM*	-29%	-3
O=C(Cn1cncn1)c1ccccc1Br	16%[46.1 µM]	19	6%[46.1 µM]	16%	7%	-2
CCOc1ccc(/C(C)=N/NC(=O)Cn2nc([N+](=O)[O-])cc2C)cc1	?	-1	8%	-5%	7%	-2
SMILES	Lassa entry inh	Shiga toxin inh	MARV entry inh	HCV inh	FMDV antiviral	Cycloheximide cs
CCN(CC)S(=O)(=O)c1ccc2c(c1)c(=O)c(C(=O)N1CCN(c3cc(Cl)ccc3C)CC1)cn2C	3%[46.1 µM]	/	-15%[46.1 µM]	/	-19%	/
COc1cc(S(=O)(=O)N(CCc2ccccc2)Cc2cccs2)ccc1-n1cnnn1	?	-3	-16%	-2%	/	-2
CCc1cccc2[nH]c3cc([N+](=O)[O-])ccc3c12	10%[46.1 µM]	-7	-25%[46.1 µM]	?	-15%	-2
O=C(Cn1nnc2c(cnn2-c2ccc(F)cc2)c1=O)OC1CCCCC1	17%	64	1%[46.1 µM]	17%	-12%	28*
O=C(NCc1cccc(Cl)c1)c1ccc2c(c1)OCO2	16%[14.3 µM]	41	10%	?	61%	21*
C/C(=N\NC(=O)c1c(Br)cnn1C)c1ccc(NC(=O)c2ccc(F)cc2)cc1	-16%	86*	?	?	15%	43*
CCOc1ccc(C(CCc2ccccc2)NC(=O)c2ccccc2OC)cc1OCC (stereo not given)	-27%	-8	?	?	?	5
O=C(CSc1ncccc1C(=O)O)Nc1ccc2c(c1)OCCO2	16%[46.1 µM]	82*	2%[46.1 µM]	12%	-15%	100*
CCC1CCCCN1CCCNC(=O)c1c(O)nc2cc(C)ccn2c1=O (stereo not given)	/	-6	-2%[46.1 µM]	14%	6%	-6
COc1ccc(C(=O)N/N=C/c2ccc(OC(=O)c3cccc4ccccc34)c([N+](=O)[O-])c2)cc1	-24%	17	-3%	?	-19%	17
Cc1nnc(SCC(=O)NC2CCCC2)n1C(C)C	7%[46.1 µM]	-38	10%[46.1 µM]	13%	-1%	20*
CCCOc1ccc(C2=NNC(c3cccs3)=Nc3ccc(OC)cc32)cc1	6%	98*	?	10%	59%	57*
Cc1ccc(NC(=O)CSc2ccccc2)cc1S(=O)(=O)N1CCOCC1	-8%	/	-8%	-3%	29%	/
CNC(=O)C12CC3CC(CC(Cl)(C3)C1)C2	-11%	-6	4%	19%	-17%	-1
CCOc1ccccc1N1CC(C(=O)Nc2ccccc2CC)CC1=O (stereo not given)	?	-4	?	-14%	-1%	-2
CCC(C)[C@H](NC(=O)C1CCN(C(=O)[C@H](Cc2ccccc2)NC(=O)OC(C)(C)C)CC1)C(=O)O (stereo not given in full)	/	2	/	10%	0%	-2
CCNc1ccc(Br)cc(C(=O)/C=C/c2ccc(Cl)cc2)c1=O	-5%	22	?	?	?	2
COc1cccc(NC(=O)CN2CCC(C)CC2)c1	11%	35*	5%	8%	20%	30*
CN1CCN(Cc2nc3ccccc3c(=O)n2Cc2nc(-c3ccc([N+](=O)[O-])cc3)cs2)CC1	?	-36	?	?	-13%	-9
COc1cc2c(-c3ccc(O)cc3)nc3c(c(C)nn3-c3ccccc3)c2cc1OC	?	-19	-15%	11µM*	0%	-1
CCOc1cc(CN2CCCCCC2)ccc1OC	9%	-4	?	1%	-20%	-1
CCCn1c(CCC(=O)Nc2ccccc2Cc2ccccc2)nc2cc(S(=O)(=O)N3CCOCC3)ccc21	?	-13	13µM*	?	-11%	-2
CN1C2CCC1CC(N(CCc1ccccc1)C(=O)c1ccc(Cl)cc1)C2 (stereo not given)	/	20	/	-21%	-15%	0
CCN(CC)CCNc1ncnc2c1sc1nc(N3CCCC3)c3c(c12)CC(C)(C)OC3	?	-15	?	2µM*	?	-2
Cc1cc(OCCCCCN2CCCC2)ccc1Cl	/	-4	/	10µM*	-13%	11
Cc1ccc(Cl)cc1N1CCN(C(=O)C2CCN(S(=O)(=O)c3ccc4c(c3)oc(=O)n4C)CC2)CC1	-14%[46.1 µM]	/	/	/	?	/
CCOC(=O)c1sc(NC(=O)c2ccc(S(=O)(=O)N3CCOCC3)cc2)nc1-c1ccccc1	/	8	-3%	?	-59%	-2
